Activity calls are given as the source filed them. Rule as the data show it: active = parasite load remaining mostly below about 12% (no sharp cut-off); inactive = mostly above about 10%.

The nature of this experiment: liver-stage malaria parasite growth inhibition, primary screen, cell-based, HepG2, luciferase luminescence, HepG2 viability (AID 624349).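 Also: 100% = mean of DMSO negative control wells on the same plate.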 The note with it: P. berghei liver stage in HepG2, luciferase luminescence, concentration not given here; parasite load remaining: stronger effect = lower value; viability: measured here: HepG2 viability without parasites.
What is called viability is the share of living cells, or the viability signal relative to a control. As to `CCC1C2CC3[C@@H]4N(C)c5ccccc5[C@]45CC(C2[C@H]5O)N3[C@@H]1O` (some centres undefined), the viability was 70.7% and the parasite load remaining is 65.3% (inactive).

As to `CC[C@H](CO)NC(=O)[C@@H]1C=C2c3cccc4[nH]cc(c34)C[C@H]2N(C)C1`, the parasite load remaining is 67.8% (inactive) and the viability was found to be 73.1%.

On to `CC[C@@H](C)C(=O)O[C@H]1[C@H](O)[C@H]2[C@@H](CN3C[C@@H](C)CC[C@H]3[C@@]2(C)O)C2C[C@]34O[C@@]5(O)[C@@H](OC(=O)C(C)(O)CC)CC[C@@]3(C)[C@@H]5[C@@H](OC(C)=O)[C@@H](OC(C)=O)[C@H]4[C@@]21O` (some centres undefined), for which the viability is 77.1% and the parasite load remaining was 72.4% (inactive).

Regarding `COc1cc2c(cc1O)C1Cc3ccc(OC)c(O)c3CN1CC2` (centres undefined), the viability was determined as 69.6% and the parasite load remaining is 63.3% (inactive).

In the case of `CCN(CC)C(=O)N[C@H]1C=C2c3cccc4[nH]cc(c34)C[C@H]2N(C)C1`, the parasite load remaining is 92.5% (inactive) and the viability was 87.9%.

For the compound `CC1OC(OC2/C=C/C=C/C=C/C=C/CC/C=C/C=C/[C@H](C)[C@@H](O)[C@@H](C)[C@H](C)OC(=O)CC(O)CC(O)CC(O)CCC(O)C(O)C[C@]3(O)CC(O)C(C(=O)O)C(C2)O3)C(O)C(N)C1O` (some centres undefined), the parasite load remaining was 78.6% (inactive) and the viability stood at 74%.

As to `C#C[C@]1(O)CCC2C3CCC4=CC(=O)CC[C@]4(C)C3CC[C@@]21C` (some centres undefined), the parasite load remaining was 97.8% (inactive) and the viability turned out to be 86.3%.

These data come from PubChem BioAssay.
